# Assays:
# Test in all cases: yeast three-hybrid, YBZ-1, SC-Leu-His + 0.5 mM 3-AT, 4 days
# Conditions in all cases: tags: N-Gal4 AD-HA kept; label: inside an RPR1-promoter hybrid RNA with tandem MS2 sites; ssRNA
# [1] = molecular target: PUM1 PUF domain R5-RGS (Homo sapiens, UniProt Q14671 828-1176, C1007R;R1008G;Q1011S)
# How it was run: (§1)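 Repeat regions from input (SC-Leu) and selection (SC-Leu-His + 0.5 mM 3-AT) plates were PCR-amplified and Illumina-sequenced after four days of growth. The cells were strain YBZ-1 with a LexA–MS2 coat fusion and a HIS3 reporter, co-expressing Pumilio-1 PUF domain libraries and matching RNA elements from a centromeric plasmid. The interaction score is the log change in variant frequency from input to selection, taken in log2 with a pseudocount of 1 for absent variants.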
# [2] = molecular target: PUM1 PUF domain R5-KSV (Homo sapiens, UniProt Q14671 828-1176, C1007K;R1008S;Q1011V)
# How it was run: as §1
# [3] = molecular target: PUM1 PUF domain R3-ATE (Homo sapiens, UniProt Q14671 828-1176, C935A;R936T;Q939E)
# How it was run: as §1
# [4] = molecular target: PUM1 PUF domain R4-APT (Homo sapiens, UniProt Q14671 828-1176, N971A;H972P;Q975T)
# How it was run: as §1
# [5] = molecular target: PUM1 PUF domain R8-QFQ (Homo sapiens, UniProt Q14671 828-1176, N1122Q;Y1123F)
# How it was run: as §1
# [6] = molecular target: PUM1 PUF domain R4-DHC (Homo sapiens, UniProt Q14671 828-1176, N971D;Q975C)
# How it was run: as §1
# [7] = molecular target: T1, PUM1 PUF domain R6-LYS (Homo sapiens, UniProt Q14671 828-1176, N1043L;Q1047S)
# T1 sequence: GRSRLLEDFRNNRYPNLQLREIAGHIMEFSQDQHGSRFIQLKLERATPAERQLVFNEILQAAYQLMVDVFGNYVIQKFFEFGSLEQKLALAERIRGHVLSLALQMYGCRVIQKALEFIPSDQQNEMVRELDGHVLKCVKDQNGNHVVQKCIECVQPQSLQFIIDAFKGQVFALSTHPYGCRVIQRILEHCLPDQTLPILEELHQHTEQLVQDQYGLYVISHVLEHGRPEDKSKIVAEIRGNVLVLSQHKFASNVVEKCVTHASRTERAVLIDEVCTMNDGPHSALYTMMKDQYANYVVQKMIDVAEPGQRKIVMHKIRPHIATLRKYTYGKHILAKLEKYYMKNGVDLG
# How it was run: as §1
# [8] = molecular target: PUM1 PUF domain R3-TWW (Homo sapiens, UniProt Q14671 828-1176, C935T;R936W;Q939W)
# How it was run: as §1
# [9] = molecular target: PUM1 PUF domain R3-RRC (Homo sapiens, UniProt Q14671 828-1176, C935R;Q939C)
# How it was run: as §1
# [10] = molecular target: PUM1 PUF domain R4-VNN (Homo sapiens, UniProt Q14671 828-1176, N971V;H972N;Q975N)
# How it was run: as §1
sequence,measurement,setting,value
GGCUAGAACUAGUGGAUCCCCCGGCGCCCGGCGGCUCGAGCCCGGGUAAGUGUCAAUAGUCUGCAUGCCGCCGGGCGCCAUGCCUGCAGGUCGACUCUAGAAAACAUG,binding signal,[1],2.45 log2 enrichment (interaction score)
same,binding signal,[2],3.48 log2 enrichment (interaction score)
GGCUAGAACUAGUGGAUCCCCCGGCGCCCGGCGGCUCGAGCCCGGGUAAGUGUAAGUAGUCUGCAUGCCGCCGGGCGCCAUGCCUGCAGGUCGACUCUAGAAAACAUG,binding signal,[3],3.33 log2 enrichment (interaction score)
GGCUAGAACUAGUGGAUCCCCCGGCGCCCGGCGGCUCGAGCCCGGGUAAGUGUAAAUAGUCUGCAUGCCGCCGGGCGCCAUGCCUGCAGGUCGACUCUAGAAAACAUG,binding signal,[4],4.02 log2 enrichment (interaction score)
same,binding signal,[5],2.91 log2 enrichment (interaction score)
same,binding signal,[6],3.99 log2 enrichment (interaction score)
same,binding signal,[7],4.98 log2 enrichment (interaction score)
same,binding signal,[8],3.61 log2 enrichment (interaction score)
GGCUAGAACUAGUGGAUCCCCCGGCGCCCGGCGGCUCGAGCCCGGGUAAGUGUAAUUAGUCUGCAUGCCGCCGGGCGCCAUGCCUGCAGGUCGACUCUAGAAAACAUG,binding signal,[9],3.79 log2 enrichment (interaction score)
same,binding signal,[8],1.77 log2 enrichment (interaction score)
GGCUAGAACUAGUGGAUCCCCCGGCGCCCGGCGGCUCGAGCCCGGGUAAGUGUAUAUAGUCUGCAUGCCGCCGGGCGCCAUGCCUGCAGGUCGACUCUAGAAAACAUG,binding signal,[4],2.95 log2 enrichment (interaction score)
same,binding signal,[10],3.82 log2 enrichment (interaction score)
same,binding signal,[6],6.39 log2 enrichment (interaction score)
GGCUAGAACUAGUGGAUCCCCCGGCGCCCGGCGGCUCGAGCCCGGGUAAGUGUACAUAGUCUGCAUGCCGCCGGGCGCCAUGCCUGCAGGUCGACUCUAGAAAACAUG,binding signal,[6],4.45 log2 enrichment (interaction score)
GGCUAGAACUAGUGGAUCCCCCGGCGCCCGGCGGCUCGAGCCCGGGUAAGUGUUAAUAGUCUGCAUGCCGCCGGGCGCCAUGCCUGCAGGUCGACUCUAGAAAACAUG,binding signal,[1],2.13 log2 enrichment (interaction score)
same,binding signal,[2],2.74 log2 enrichment (interaction score)
